# Experimental data as given in PubChem BioAssay (NCI).
# Compounds without any hit were thinned out: in the full panel of roughly 79,000, 15% have a hit. A number with no mark means an inactive call. The source made the active and inactive calls. Cut-off read from the data, not from the text of the source: active = growth inhibition above about 70%; inactive = the rest.
# Assays:
# [1] = NCI Yeast Anticancer Drug Screen. Data for the rad50 strain (AID 155);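 note: 0% = growth of vehicle-only cultures of the same strain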; conditions: S. cerevisiae rad50 strain growth inhibition; at 50.0 µM; hits give high values
# Procedure, shortened: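 Compounds were tested on a yeast strain with an engineered DNA damage repair alteration; the reported value is growth inhibition normalised to vehicle treatment.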
# [2] = NCI Yeast Anticancer Drug Screen. Data for the mec2-1 strain (AID 157); conditions: S. cerevisiae mec2-1 strain, at 50.0 µM, hits give high values
# Procedure, shortened: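 Cells of the genetically defined mec2-1 yeast strain are incubated with test compound. Inhibition of growth is calculated against vehicle-treated controls.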
# [3] = NCI Yeast Anticancer Drug Screen. Data for the sgs1 mgt1 strain (AID 161);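 note: 0% = growth of cultures given vehicle only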; conditions: S. cerevisiae sgs1 mgt1 strain, at 50.0 µM, hits give high values
# Procedure, shortened: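 Test agents were incubated with a DNA-repair-mutant yeast strain. Growth was then read and compared against vehicle-treated controls.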
# [4] = NCI Yeast Anticancer Drug Screen. Data for the cln2 rad14 strain (AID 165);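 note: 0% = growth equal to vehicle treated cultures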; conditions: S. cerevisiae cln2 rad14 strain, at 50.0 µM, hits give high values
# Procedure, shortened: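 The screen exposed genetically defined yeast (cln2 rad14) to test compounds and scored growth inhibition relative to vehicle-treated controls.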
# [5] = NCI Yeast Anticancer Drug Screen. Data for the bub3 strain (AID 167); conditions: S. cerevisiae bub3 mutant strain, at 50.0 µM, hits give high values
# Procedure, shortened: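 Growth of a checkpoint-deficient yeast mutant is measured after compound exposure. Values represent inhibition relative to vehicle.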
# [6] = NCI Yeast Anticancer Drug Screen. Data for the mlh1 rad18 strain (AID 175); conditions: S. cerevisiae mlh1 rad18 strain growth inhibition; at 50.0 µM; hits give high values
# Procedure, shortened: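 Compound-treated yeast growth, normalised to vehicle controls. Strain bears defined DNA repair mutations.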
Structure (SMILES),growth inhibition [1],growth inhibition [2],growth inhibition [3],growth inhibition [4],growth inhibition [5],growth inhibition [6]
O=C(O)C1C2C3CCC(C3)C12 (stereo unspecified),2.7%,16.4%,8.2%,34.6%,-4.9%,1.95%
CCNCc1cc(Nc2cc(C)nc(/N=C(\N)Nc3ccc(Cl)c(Cl)c3)n2)ccc1OC,98.8% (active),99% (active),99.3% (active),97.5% (active),98.2% (active),98.4% (active)
Cc1nc2ccccc2c(=O)n1NC(=O)c1ccccn1,-6.6%,-10%,-11.6%,-1.05%,-5.55%,-8.25%
CC(C)(C)OC(=O)c1c2ccccc2cc2ccccc12,21.9%,12.4%,14%,14.2%,12.1%,10.3%
CC(=O)OCC1OC(n2c3c(cc(C#N)c2=S)CCCCCC3)C(OC(C)=O)C(OC(C)=O)C1OC(C)=O (stereo unspecified),22.2%,4.45%,12.1%,-12.8%,-4%,33.4%
CCS(=O)(=O)Nc1ccc(NS(=O)(=O)CC)cc1,39.7%,11.3%,29.1%,16.5%,17.9%,25.4%
N/N=C1\CCCc2c1no[n+]2[O-],6.05%,-4.05%,-0.5%,4%,-9.9%,3.2%
CN1N=C2c3ccccc3OC(c3ccccc3)[C@H]2C1c1ccccc1 (stereo partly specified),-46.8%,-47.2%,-40.2%,-3.8%,-61.4%,-41.7%
CC1CCOCO1 (stereo unspecified),-3.3%,0.1%,-1.05%,1.75%,13.1%,-9.2%
COc1cc(-c2cc(=O)c3cc4c(=O)cc(-c5cc(OC)c(OC)c(OC)c5)oc4cc3o2)cc(OC)c1OC,-11.2%,1.25%,11.2%,-75%,-7.7%,-5%
CCOC(=O)Cc1ccc(OC)c(OC)c1,3.45%,-7.05%,3.9%,-17.1%,-2.8%,1.4%
COC(=O)c1cc([N+](=O)[O-])cc2ccccc12,35.8%,-24.6%,19.1%,11.3%,23.1%,0.65%
CC(C)=CCNc1ncnc2c1c(C#N)cn2C1OC(CO)C(O)C1O (stereo unspecified),-1.2%,-23.7%,-23.4%,15.7%,-17.5%,-5.95%
C1CCCCC/C2=C(\CCCC1)CSCCCS2,-25.8%,-19.9%,-16.1%,-14.6%,0.55%,-36.5%
CC(C)C(=O)Nc1nc(OCCc2ccc([N+](=O)[O-])cc2)c2ncn(C3CC(O)C(CO)O3)c2n1 (stereo unspecified),3.5%,-0.2%,5.8%,8.5%,-0.75%,-11.8%
NNC(=O)CC1(O)CCCCC1,-0.35%,-9.2%,2.3%,0.4%,-17.1%,-19.8%
NC(CSSCC(N)=NC1CCCCC1)=NC1CCCCC1,6.5%,3.4%,13%,7.35%,-1.45%,20%
COC(=O)c1ccc(CS(=O)(=O)c2ccccc2)cc1,2%,-6.3%,4.6%,7.1%,14.7%,-11.5%
COC(=O)C(C(=O)C(=O)Nc1cccc(OC)c1)c1cnc2ccccc2n1 (stereo unspecified),-16.4%,-8.85%,-9.45%,21.2%,6.9%,-10.5%
COCc1cc(CC(C)=O)nc(C/C=N/NC(N)=O)n1,-18.4%,-10.4%,-9.75%,-28.4%,-47%,-11.7%
CCOC(=O)C1=C(C)c2ccccc2OC1C(=O)O (stereo unspecified),4.55%,11.1%,16.8%,-23.4%,-13.1%,-10.3%

Structure (SMILES),growth inhibition [1],growth inhibition [2],growth inhibition [3],growth inhibition [4],growth inhibition [5],growth inhibition [6]
Cc1ccc(S(=O)(=O)CNC(=O)C(O)(O)C(F)(F)F)cc1,-24.9%,-2.5%,-9.45%,27.8%,-1.9%,-12.4%
CC(=O)O/C(=C\C(=O)[C@H]1CC[C@H]2[C@@H]3CC[C@@H]4C[C@H](OC(C)=O)CC[C@]4(C)[C@H]3C(=O)C[C@]12C)C(F)(F)F,-16.1%,23.6%,5.25%,18.8%,8.85%,-13.6%
NC(=S)NNCC(=O)CC(O)(C(F)(F)F)C(F)(F)Cl (stereo unspecified),-21.2%,-6.95%,-21.6%,-21.9%,21.4%,-0.65%
N#Cc1c(-c2ccc(Cl)cc2)c(C#N)c(=O)n(NS(=O)(=O)c2ccccc2)c1O,17.5%,46.9%,41.7%,48%,47%,50.2%
O=C1C=C(Cl)C(=O)O1,8.85%,10.2%,-8.8%,-9.1%,-8%,15.6%
c1ccc(CNc2ncncc2-c2ccccc2)cc1,2.75%,3.85%,17.4%,9.1%,1.6%,5.15%
c1ccc(CCc2ccccn2)nc1,22.9%,0.8%,-13.6%,7.2%,9.5%,1.45%
Cc1cc(OCCOC(=O)Nc2ccccc2C(F)(F)F)cc(C)c1Cl,-7.6%,-5.2%,-3.35%,-44.4%,-3.5%,10.8%
C#CCI,20.9%,6.5%,6.95%,33.9%,7.35%,17.5%
O=C(O)c1cccc([N+](=O)[O-])c1Nc1cccc(C(F)(F)F)c1,21.4%,32.5%,32.5%,29.3%,27.1%,0.25%
COc1ccc2c(=O)cc[nH]c2c1OC,-13.9%,-16.4%,-8.2%,-23.9%,9.1%,4.85%
O=CNCC(=O)Nc1ccccc1,-8.4%,-2.45%,-3.45%,-6.9%,10.8%,-10.4%
CC(C)(C)CC(C)(C)c1ccc2c(c1)NC(C1Nc3cc(C(C)(C)CC(C)(C)C)ccc3O1)O2 (stereo unspecified),8.05%,-5.8%,-4.55%,-4.4%,-2.6%,10.8%
CC(=O)c1cccc(C(=O)O)c1,-17.4%,1.95%,-11.7%,-29.7%,-2.35%,-4.3%
O=C1CC=C2C3CC4N(CCC45c4ccccc4N1C25)C/C3=C\CBr (stereo unspecified),-8.45%,-21.8%,-7.95%,8.15%,7.2%,-5.95%
CCOC(=O)/C(F)=C/c1ccc(C)cc1,20.6%,-8.55%,3.85%,11.1%,0.15%,8.4%
O=C(O)CNC1CCCC1,-1.3%,3.65%,4.35%,-1.6%,4.95%,-15.1%
COC(=O)c1cc(C(=O)OC)c(C(=O)OC)cc1C(=O)OC,-1.35%,-1.25%,15.8%,-37.8%,4.2%,22.1%
Nc1cc(Cl)c(I)c(Cl)c1,-4.5%,-29.6%,5.05%,10.2%,-2.15%,14.4%
Nc1cc(OCc2ccccc2)ncn1,10.6%,11%,3.75%,-11.6%,-1.05%,20.9%
